# Inconclusive results are not listed. Where a call stands in place of a potency, no number is given. Activity calls are given as the source filed them. The call rests on the fitted dose curve; in most records, active means well fitted activation curve with a large enough effect; inconclusive means small, poorly fitted or top-dose-only effect; inactive means no such curve, though single readings can be large or run the other way.
# Assay: qHTS Assay for NPC1 Promoter Activators: Hit Validation Using Renila Luciferase Read-Out for NPC1
# Conditions: Huh7 NPC1 promoter-luciferase reporter, luminescence, 24 h; series mostly up to 76.9 µM
# Outline: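 Luciferase reporter read-out: promoter activation measured by luminescence after 10 min with detection reagent at room temperature. Cells were Huh7 with a stable NPC promoter-luciferase construct, treated 24 h at 37 deg C.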
# Potency means the concentration at half of the fitted maximal effect.
row,SMILES,Potency
1,O=C(CCCn1c(=O)oc2ccccc21)N1CCN(c2ccccn2)CC1,inactive
2,CCCCn1c(Nc2ccc(OC)cc2)nc2ccccc21,inactive
3,O=C(c1cc2cc([N+](=O)[O-])ccc2oc1=O)n1cccn1,inactive
4,O=C(C1COc2ccccc2O1)N1CCN(S(=O)(=O)c2ccccc2)CC1 (centres undefined),inactive
5,O=C(O)CSc1nnc(-c2ccncc2)n1CCc1ccccc1,inactive
6,O=C(NNC(=O)C1COc2ccccc2O1)c1ccccc1O (centres undefined),inactive
7,COc1ccc2oc(=O)c(C(=O)NC(C)c3ccccc3)cc2c1 (centres undefined),inactive
8,COc1cccc(C2Nc3ccccc3NC3=C2C(=O)CC(C)(C)C3)c1 (centres undefined),inactive
9,Cc1nnc2n(c1=O)N=C(c1ccc(Cl)cc1)CS2,inactive
10,CC1CCCN(S(=O)(=O)c2ccc(C(=O)Nc3nnc(-c4ccncc4)o3)cc2)C1 (centres undefined),inactive
11,O=C(CSc1nnc(-c2csc3c2CCCC3)o1)Nc1ccccc1,inactive
12,CCCN(CCC)CCCNC(=O)c1cc2cc3ccc(Cl)cc3nc2o1,inactive
13,COc1ccc(/C=C\C(=O)c2c(O)ccc3c(C)cc(=O)oc23)cc1OC,inactive
14,NC(=O)C(=O)NN=C1C2CC3CC(C2)CC1C3,inactive
15,Cc1ccc(C(=O)Nc2ccc(N3CCN(C)CC3)nc2)cc1,inactive
16,Cc1ccc(N=Cc2sc(O)c3ccccc23)c(C)c1,inactive
17,CC(=O)Nc1ccc(-c2csc(Nc3ncccn3)n2)cc1,inactive
18,CC(=O)[C@@H]1[C@@H](C(=O)c2ccc(C)cc2)[C@]2(C(=O)Nc3ccccc32)[C@H]2C=Cc3cc(F)ccc3N12,inactive
19,Cc1ccc(S(=O)(=O)/N=C(/Nc2ccccn2)c2ccc(Cl)cc2)cc1,11.6 µM (active)
20,COc1cccc(CNC(=O)CN(c2cc(C)cc(C)c2)S(=O)(=O)c2c(C)noc2C)c1,inactive

row,SMILES,Potency
1,CN(C)/C=N/c1c(C#N)cnn1-c1nc2ccccc2s1,inactive
2,COc1ccc(-c2nnc(SCC(=O)/C(C#N)=C(\C)N)o2)cc1,inactive
3,O=C(CSc1nnc(-c2ccccc2)o1)Nc1ccccc1F,inactive
4,NCCOc1ccccc1-c1ccccc1,inactive
5,O=C(CCS(=O)(=O)c1ccccc1)Nc1ccc(-c2nc3ccccc3s2)cc1,inactive
6,Cc1ccc(C(=O)NC2CCN(CC(=O)Nc3c(C)cc(C)cc3C)CC2)cc1,inactive
7,CCN(C(=O)COC(=O)c1ccc(C=O)cc1)c1c(N)n(Cc2ccccc2)c(=O)[nH]c1=O,inactive
8,CC1=C(C(=O)OC2CCCC(C)C2)C(c2ccccc2)NC(=O)N1 (centres undefined),inactive
9,CC(=O)Nc1nnc(SCC(=O)NCCOc2ccccc2)s1,inactive
10,COc1ccc(C(c2nnnn2CCc2ccccc2)N2CCN(C3CCCC3)CC2)cc1 (centres undefined),13 µM (active)
11,CCCc1cc(C(=O)Nc2ccccc2SC)no1,inactive
12,Cc1ccc(S(=O)(=O)/N=C2\C=C(Nc3cccc(C(=O)O)c3)C(=O)c3ccccc32)cc1,inactive
13,Cc1nc(-c2ccccn2)sc1C(=O)Nc1ccc(F)cc1F,inactive
14,N#C/C(=N\Nc1ccc(Cl)cc1)C(=N)N1CCCCC1,inactive
15,CCC(=O)Nc1cc(-c2cc3ccccc3oc2=O)ccc1OC,inactive
16,Cc1nn(CCCC(=O)NCc2ccc(F)cc2)c(C)c1[N+](=O)[O-],inactive
17,COCCNC(=O)CN1C(=O)NC(c2ccccc2)(c2ccccc2)C1=O,inactive
18,Cc1csc(NC(=O)CSc2nnc(-c3ccncc3)o2)n1,inactive
19,C=CCc1ccc(OCCOCCNCCOC)c(OC)c1,inactive
